In the library only some 0.56% were active in any assay of this set; here they are far more common.
USP1-UAF1 inh – inhibitors of human USP1/UAF1 deubiquitinase; O94782; recombinant USP1/UAF1, Ub-Rhodamine cleavage fluorescence; Potency, µM (top dose mostly 57.1 µM), without a hit: top-dose activity change, negative = inhibition, usual class: inhibitors; 390,000 tested, 0.23% active; AID 743255; also: potency is read from the fitted curve at half-maximal effect; % is scaled to controls: 0 for no effect and ±100 for the full control effect; nearly all actives have a fitted effect of over 60% in size
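High-throughput fluorogenic screen: 1nM USP1/UAF1 complex, Ub-Rho substrate 150nM final, 50mM HEPES pH 7.8 with 0.5mM EDTA, 0.1 mg/ml BSA, 1mM TCEP and 0.01% Tween-20.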
EPAC1 antag – antagonists of human EPAC1 | AID 720709 | EPAC1 GEF assay, Rap1b-BODIPY-GDP exchange fluorescence | 360,000 tested, 0.14% active | Potency, µM (doses to about 115 µM), without a hit: at the highest dose activity change, negative = inhibition, actives largely listed as inhibitors;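 also: potency is read from the fitted curve at half-maximal effect; plate controls were vehicle for no effect and positive control for full effect; nearly all actives have a fitted effect of over 50% in size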
EPAC2 antagonist – EPAC2 (human) antagonism; Potency, µM (doses to about 114 µM), inactives show at the top dose activity, negative = inhibition, usual class: inhibitors; EPAC2 GEF exchange of Rap1B-BODIPY-GDP, fluorescence; AID 720708; Q8WZA2; 360,000 tested, 0.18% active; also: potency is read from the fitted curve at half-maximal effect; % is scaled to controls: 0 for no effect and ±100 for the full control effect; nearly all actives have a fitted effect of over 45% in size
EPAC1 ag – agonists of human EPAC1. O95398. Potency, µM (series often up to 154 µM), without a hit: top-dose activation, usual class: activators. EPAC1 agonist qHTS, biochemical assay; response scale: 100% = response to 6.5 mM cAMP. 360,000 tested, 0.073% active; also: potency is read from the fitted curve at half-maximal effect; nearly all actives have a fitted effect of over 60% in size
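EPAC1 100 nM, Rap1B–BODIPY-GDP 250 nM, unlabeled GDP 50 uM; compound titration; 5 min RT; kinetic read ex480/em540 at 5-min intervals ×30 min; data normalized to 6.5 mM cAMP agonist control.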
EPAC2 ag – agonists of human EPAC2 (RAPGEF4). AID 720711. EPAC2 activation, biochemical qHTS; response scale: 100% = 6.5 mM cAMP response. 360,000 tested, 0.079% active. Potency, µM (series often up to 154 µM), without a hit: top-dose activation, hits mostly activators. Q8WZA2; also: potency is read from the fitted curve at half-maximal effect; nearly all actives have a fitted effect of over 50% in size
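Each well held 100 nM EPAC2, 250 nM RAP1B-BODIPY-GDP and 50 uM GDP. Fluorescence, read at 5-min intervals to 30 min, was referenced to a 6.5 mM cAMP positive control.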
LDHA block – inhibitors of human lactate dehydrogenase A; P00338; purified LDHA, NADH/diaphorase-resazurin fluorescence; active compounds read low; activity change, % (values are at about 110 or 230 µM); 480,000 tested, 0.15% active; AID 1347041; in the data active = activity change below about -30%; inconclusive = mostly about -25% to -30%;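 also: plate controls were DMSO wells for no effect and wells without enzyme for full effect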
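LDH5 2 nM; NADH 0.06 mM, pyruvate 0.2 mM; 200 mM Tris pH 7.4, EDTA, Tween-20; 5 min RT. Detection: diaphorase 0.133 mg/mL + resazurin 37 µM, fluorescence ex540/em590 at 0 and 20 min; normalized to enzyme-free and DMSO wells.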
The depositor's hits bear a star; i = inactive; ? = inconclusive; . = no result given; [ ] = dose if it differs, or a comment. Unless noted, calls follow the shape of the dose curve; as a rule, active = well fitted curve in the direction sought with a large enough effect; inconclusive = small, poorly fitted or top-dose-only effect, or another doubt; inactive = no such curve, though single readings can be large; an effect the other way counts as inactive or inconclusive.

SMILES | USP1-UAF1 inh | EPAC1 antag | EPAC2 antagonist | EPAC1 ag | EPAC2 ag | LDHA block
CCOC(=O)c1c(C)sc(-c2c(-c3ccc4c(c3)OCCO4)[nH]c3c2c(=O)[nH]c(=O)n3C)c1O | 25.1µM* | . | . | . | . | -5.9
COc1cccc(SC(C)C(=O)NC(C)(C)C)c1 (stereo unspecified) | . | . | . | . | . | 2.4
CCOC(=O)C1=C(C)OC2(O)c3ccccc3C(=O)C12O (stereo unspecified) | 12.6µM* | ? | -27.3% | 1.3% | ? | 2.5
S=c1[nH]nc(-c2cc(-c3ccccc3)n[nH]2)n1/N=C/c1ccc(Cl)c(Cl)c1 | 2.8% | 56.2µM* | ? | 63.1µM* | 4.7% | -42.2*
COc1cc2c(cc1OC)C(COc1ccc(F)cc1)N(C(C)=O)CC2 (stereo unspecified) | -11.6% | 5.7% | ? | -4.6% | 2.0% | 1.3
O=C1C(=O)c2ccc(-c3ccccc3)cc2-c2ccccc21 | 5.01µM* | ? | -26.2% | -2.3% | 24.8% | 46.3
COc1ccc(OC)c(CN2CCN(Cc3ccc(OC)c(OC)c3OC)CC2)c1 | ? | 13.0% | -10.9% | 16.4% | 11.2% | -20.7
CCOC(=O)C1=C(C)N=c2sc(=Cc3ccc(OCC(=O)O)cc3)c(=O)n2C1c1ccc(Cl)cc1 (stereo unspecified) | . | ? | 60.1% | -42.4% | -13.7% | -5.3
CN1C(=O)S/C(=C\c2ccc(-n3cncn3)cc2)C1=O | -1.5% | -5.1% | -5.7% | 7.3% | 12.1% | -7.2
Cc1[nH]cnc1CN1CCc2c(c3ccccc3n2C)C1=O | 35.5µM* | -16.4% | 15.1% | -13.5% | 0.5% | 1.8
COc1ccn(C2CCCCO2)c(=O)n1 (stereo unspecified) | 13.2% | -8.0% | 16.2% | -3.1% | 3.4% | -8.5
Cn1nc(CC(=O)NC2CCCC2)c2ccccc2c1=O | . | . | . | . | . | 6.3
O=C(Nc1ccc2ncccc2c1)c1ccccc1Cl | -2.2% | -20.3% | 1.4%[57.1 µM] | 1.1% | 13.8% | -42.4*
N#C/C(=C\C1=C(N2CCOCC2)C(=C/c2cccc([N+](=O)[O-])c2)/CC1)C(=O)Nc1ccccc1F | -12.8% | 5.3% | ? | 2.6% | -35.0% | -4.0
CC1=CC2=NC(=O)/C(=C/c3coc4ccc(Cl)cc4c3=O)C(=N)N2O1 | 28.2µM* | 15.5% | 46.2% | ? | ? | -6.1
O=C1CCCN1CCCNCC(=O)N1c2ccccc2Sc2ccccc21 | -9.1% | 11.8% | 1.9% | 6.0% | -5.3% | -41.1*
N#C/C(=C/c1ccc(N2CCCCC2)o1)C(=O)Nc1ccc(Cl)cc1 | 28.2µM* | 0.8% | 5.2% | 100µM* | 100µM* | -6.3
CCOC(=O)/C(=C/C=C1\Sc2cc(OCC)c(OCC)cc2N1CC)C(C)=O | 22.4µM* | 34.3% | 17.9% | ? | ? | -4.2
CCCS(=O)(=O)N1CCN(Cc2ccccc2C(F)(F)F)CC1 | -7.3% | -3.4% | 5.7% | 0.0% | 6.8% | -22.8
Cc1nccn1CC1CCc2c(c3ccccc3n2C)C1=O (stereo unspecified) | 3.2% | 9.3% | -10.0% | 1.6% | 0.4% | -4.3
CCN(CC)c1ccc(/C=C(/C#N)c2nc3ccc(C)cc3[nH]2)c(OC(C)C)c1 | 25.1µM* | 1.4% | 1.0% | ? | ? | 8.2
N#Cc1cc(C(=O)c2ccccc2O)cn(-c2nccs2)c1=O | 28.2µM* | 62.3% | 77.2% | 89.1µM* | 100µM* | -4.0
CC(=O)Oc1ccc2c(c1)Oc1cc(OC(C)=O)ccc1C21OC(=O)c2ccccc21 | i | ? | 39.8µM* | . | i | -2.8
Nc1ccc2c(c1)C(=O)c1ccccc1-2 | -6.8% | -26.2% | -18.2% | 15.9% | 9.8% | -4.2
CCOC(=O)c1c(C)sc(-c2c(-c3ccc4c(c3)OCCO4)[nH]c3c2c(=O)n(C)c(=O)n3C)c1O | 15.8µM* | . | . | . | . | -1.9
SMILES | USP1-UAF1 inh | EPAC1 antag | EPAC2 antagonist | EPAC1 ag | EPAC2 ag | LDHA block
N=C1/C(=C/c2cccn2Cc2ccc(F)cc2)C(=O)N=C2SC=CN12 | -20.1% | 7.1% | 4.9% | -6.3% | -1.0% | -2.0
COc1cc(Cl)cc2c1Sc1ccccc1/C2=C/CCN(C)C | -3.3% | -1.6% | -3.3% | 0.4% | 10.7% | -4.0
COc1cc(/C=C(\C#N)c2nc3ccc(C)cc3[nH]2)cc([N+](=O)[O-])c1O | ? | 28.2µM* | ? | -2.8% | 6.3% | 28.9
COc1ccc(NC(=O)/C(C#N)=C/c2ccc(C)o2)cc1 | -26.4% | . | . | . | . | -2.8
O=C(Nc1ccc(N2CCOCC2)cc1)c1cccc2c(Br)cccc12 | -9.8% | 1.3% | 5.3% | 8.1% | 7.3% | -9.0
O=C1C=C(O)c2cccc(O)c2C1=O | 31.6µM* | -23.8% | 4.4% | -27.2% | -5.2% | 16.4
N#Cc1c(N)nc2c(c1-c1ccccc1Cl)CCCC2 | . | . | . | . | . | 3.7
CCN(CC)CC(=O)Nc1cc(N(C)C)nc2ccccc12 | -7.6% | 1.9% | 4.0% | 7.2% | 2.2% | -33.3*
CC1=NCCN1S(=O)(=O)c1c(C(C)C)cc(C(C)C)cc1C(C)C | -8.6% | -17.9% | 79.4µM* | -4.1% | -3.7% | -1.9
N#C/C(=C/c1ccc(N2CCCCC2)o1)C(=O)Nc1ccc2ccccc2c1 | 34.4% | 47.9% | 18.7% | 23.5% | 6.4% | -0.1
CCN(CC)c1ccc(/C=C(/C#N)C(=O)NCc2ccccc2)o1 | 31.6µM* | 2.9% | 13.8% | 5.4% | 26.4% | 9.8
Cc1[nH]c2ccccc2c1/C=N/Nc1ccc([N+](=O)[O-])cc1 | -16.1% | -21.5% | -0.4% | -8.1% | -5.3% | -0.3
CN(C)c1ccc(/C=C(/C#N)C(=O)Nc2nc3c(s2)CCN(Cc2ccccc2)C3)cc1 | ? | 3.4% | 89.0% | 18.5% | 100µM* | -6.5
CC(NC(=O)c1ccc2c(c1)OCC(=O)N2)c1cccs1 (stereo unspecified) | . | . | . | . | . | 3.9
O=C(NCC(c1cccs1)N1CCOCC1)c1cc(=O)c2cc(Br)ccc2o1 (stereo unspecified) | . | . | . | . | . | -31.2*
CC1=CC(C)(C)N(C(=O)c2ccc(F)cc2)c2cc3c(cc21)OCO3 | -23.6% | -19.5% | 50.1µM* | 11.1% | 9.9% | -2.5
COC(=O)Cn1c(Br)nc2c1c(=O)n(C)c(=O)n2C | . | . | . | . | . | -35.3*
O=C(NCCOc1ccc(F)cc1)c1ccccc1SCc1ccccc1 | -11.5% | -7.4% | 50.1µM* | 16.4% | 9.1% | -2.1
Cc1ccccc1-c1[nH]c2ccc(C(C)(C)C)cc2c1C=O | . | . | . | . | . | 11.6
Cc1ccc(CC(=O)NCC23CC4CC(CC(C4)C2)C3)cc1 | . | . | . | . | . | 3.7
O=c1oc(-c2ccccc2)c(-c2ccccc2)c2ccccc12 | -22.6% | -18.9% | 44.7µM* | 4.1% | 4.5% | -3.1
Cc1ccc(C2CC(c3cccs3)=NN2C(=O)CSc2nc(=O)n3cc(C)ccc3n2)cc1 (stereo unspecified) | -23.3% | -10.4% | 7.2% | 112µM* | 7.7% | 4.0

Bioassay records (PubChem BioAssay)
